# About 2,900 (6.6%) of roughly 44,000 sequences were called active. Rule as the data show it: active = GI50 up to about 1.1 µM and inactive = higher. These entries were drawn from the full list. Results with a measured potency or affinity are listed apart.
# Test system: NCI/ADR-RES
row,Substance,GI50 [µM]
1,"CISPLATIN, CHEMBL11359",4.93
2,"[Bis(aminomethyl)tetramethylenesilane]dichloropaltinum(II), CHEMBL2146205",5.22
3,"[Bis(aminomethyl)tetramethylenesilane]tetrachloropaltinum(IV), CHEMBL2146189",5.69
4,"[Bis(aminomethyl)pentamethylenesilane]tetrachloropaltinum(IV), CHEMBL2146204",1.91
5,"[Bis(aminomethyl)pentamethylenesilane]dichloropaltinum(II), CHEMBL2146202",14.3
6,"[Bis(aminomethyl)dimethylsilane]tetrachloroplatinum(IV), CHEMBL2146190",15
